Inconclusive results are not listed. The source made the active and inactive calls. How the source made its calls: active means hit-call score of the fitted dose curve at least 0.9, where 1 is the maximum; inconclusive means response in the unintended direction; inactive means score below 0.9.

Drawing on PubChem BioAssay (EPA / NIEHS), this text covers outcome and AC50 for 31 compounds.

The test is described as follows: ACEA_ER_AUC_viability: ACEA Biosciences xCELLigence Real-Time Cell Analysis on Estrogen Receptor Agonism for Viability (AID 2283782).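 Further: hit means loss of impedance signal meaning reduced cell growth or viability.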 The procedure, abridged: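 T-47D; phenol red-free RPMI1640 + 10% CS-FBS; 8 conc., 1:4 serial, max 100 uM final, ≤0.5% DMSO; n = 2; continuous exposure; impedance monitored to 80 h post-dose; AUC vs DMSO.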
As to `O=C1NC(=O)C(c2ccccc2)(c2ccccc2)N1`, the call was inactive. Turning to `CO[C@@H]1COCC[C@@H]1N[C@@H]1CC[C@@](C(=O)N2CCc3ncc(C(F)(F)F)cc3C2)(C(C)C)C1`, the AC50 (usually the midpoint of the concentration-response curve, whichever way the signal moves) is 21.3 µM (active). `CCCCCCCC(=O)OC`: the outcome was inactive.

For `Oc1ccc(O)cc1`, the AC50 is 11.3 µM (active). Regarding `CC(=O)OCC(COC(C)=O)OC(C)=O`, the outcome was inactive. Same read-out and setting: in the case of `COC(=O)CCC(=O)OC` it was “inactive”. With `O=C(N[C@@H](c1ccccc1)[C@@H]1CCCCN1)c1cccc(C(F)(F)F)c1Cl`, the AC50 is 15.3 µM (active). For the compound `CC(=O)S[C@H](C(=O)N[C@H]1Cc2ccccc2[C@H]2CCC[C@@H](C(=O)O)N2C1=O)C(C)C`, the compound was classed as inactive. For the compound `O=C1c2c(O)cccc2Cc2cccc(O)c21`, the compound was classed as inactive. `COc1ccc(C(=O)Nc2nc3ccccc3c(NCc3ccccc3)c2C#N)cc1`: the compound was called inactive.

In the case of `CN(C)C(=O)NC1(c2ccccc2)CCN(CC[C@@]2(c3ccc(F)c(F)c3)CN(C(=O)c3ccccc3)CCO2)CC1`, the AC50 is 25.4 µM (active). For `CN(C)CCCN(C)CCCN(C)C`, the result was inactive. On the same count and under the same terms, the same measure for `CC1(C)C(=O)NC(=O)N1CO`: “inactive”. For the compound `NC1CCCCC1`, the outcome was inactive. On to `C/C=C/c1ccc(OC)cc1`, for which the compound was classed as inactive. Turning to `Oc1ccccc1O`, the AC50 is 90.5 µM (active). Consider `Cc1cn([C@H]2C=C[C@@H](CO)O2)c(=O)[nH]c1=O`, for which the outcome was inactive. Regarding `Cc1ccc(C(C)(C)C)c(O)c1`, the AC50 is 75.6 µM (active). As to `CC(C)COC(=O)CCCCC(=O)OCC(C)C`, the outcome was inactive.

In the case of `C/C=C/C=C/C(=O)O`, the outcome was inactive. Take `COc1ccc(OC(F)(F)F)cc1CN[C@H]1CCCN[C@H]1c1ccccc1`: the AC50 was 14.9 µM (active).

As to `O=NO`, the compound was called inactive. Regarding `CC(=O)OC1CC(C)OC(C)O1` (stereo unspecified), the compound was classed as inactive. Regarding `CC(N)=O`, the compound was called inactive. `CCCCCCC(C=O)=Cc1ccccc1`: the AC50 is 74.7 µM (active).

As for `CCCCCCCCCCCCCCOS(=O)(=O)O`, the AC50 was 74.5 µM (active). Turning to `O=C(O)CC(O)(CC(=O)O)C(=O)O`, the compound was classed as inactive.

For `OCC(CO)n1cnc(-c2ccc(F)cc2)c1-c1ccnc(Oc2ccccc2)n1`, the compound was called inactive. For the compound `C=CCc1ccc(OC)c(OC)c1`, the compound was called inactive.

For `S=c1[nH]c2ccccc2s1`, the AC50 was 91.9 µM (active). In the case of `O=C(O)CN(CC(=O)O)CC(=O)O`, the call was inactive.
